Source: PubChem (National Center for Advancing Translational Sciences (NCATS))
The list is not random: actives were taken first. Their share in the collection is about 11%.
hNpr1 antagonist: Natriuretic polypeptide receptor (hNpr1) antagonism - Primary qHTS; HEK293 hNpr1 GloSensor cGMP, ANP-stimulated luminescence; Potency, µM (series often up to 46.3 µM), usual class: inhibitors; actives 1.6% (n = 76,000); calls by dose curve; further: nearly all actives have a fitted effect of over 60% in size
Target sequence (P16066 whole entry, looked up): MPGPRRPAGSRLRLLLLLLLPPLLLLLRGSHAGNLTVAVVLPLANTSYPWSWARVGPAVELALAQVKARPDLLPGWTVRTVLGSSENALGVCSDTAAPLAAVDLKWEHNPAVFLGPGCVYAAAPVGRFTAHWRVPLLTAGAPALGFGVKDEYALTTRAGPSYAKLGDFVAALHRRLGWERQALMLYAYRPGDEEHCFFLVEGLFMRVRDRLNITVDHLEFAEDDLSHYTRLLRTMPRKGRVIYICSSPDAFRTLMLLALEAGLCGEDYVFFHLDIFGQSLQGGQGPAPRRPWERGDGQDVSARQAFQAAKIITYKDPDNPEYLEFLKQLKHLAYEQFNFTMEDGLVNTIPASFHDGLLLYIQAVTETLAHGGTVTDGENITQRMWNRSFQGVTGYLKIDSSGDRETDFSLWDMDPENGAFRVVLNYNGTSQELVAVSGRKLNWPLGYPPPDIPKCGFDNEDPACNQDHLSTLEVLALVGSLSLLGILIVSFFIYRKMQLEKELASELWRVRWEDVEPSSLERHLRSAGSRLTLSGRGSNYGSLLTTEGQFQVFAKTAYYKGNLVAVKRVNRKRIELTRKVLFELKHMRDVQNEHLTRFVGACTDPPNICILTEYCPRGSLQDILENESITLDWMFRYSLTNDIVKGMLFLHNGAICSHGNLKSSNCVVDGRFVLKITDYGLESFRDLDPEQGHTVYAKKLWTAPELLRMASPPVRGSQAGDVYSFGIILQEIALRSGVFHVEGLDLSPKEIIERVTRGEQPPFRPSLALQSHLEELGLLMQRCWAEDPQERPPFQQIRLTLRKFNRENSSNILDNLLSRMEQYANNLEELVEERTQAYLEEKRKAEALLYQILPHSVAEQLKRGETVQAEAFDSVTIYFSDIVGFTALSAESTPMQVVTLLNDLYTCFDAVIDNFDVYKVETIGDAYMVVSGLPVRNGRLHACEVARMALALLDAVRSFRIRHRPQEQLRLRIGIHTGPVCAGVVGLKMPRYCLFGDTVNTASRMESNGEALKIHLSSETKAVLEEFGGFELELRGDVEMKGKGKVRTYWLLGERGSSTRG
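Compound pre-incubated 30 min at room temperature on GloSensor-loaded HEK293 cells stably carrying hNpr1 and the pGS-40F cGMP biosensor. Stimulation uses hNppA at 0.1 nM final; luminescence is taken at baseline and 20 min post-agonist.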
HEK293 tox: Cytotoxic Profiling in HEK 293 Cell Line of Diverse Libraries Using Quantitative High-Throughput Screening. actives 6.6% (n = 94,000). AID 1345083, 2018. Potency, µM (highest dose often 115 µM), most hits filed as inhibitors. HEK 293 viability, ATP luminescence (CellTiter-Glo), 48-72 h; further: nearly all actives have a fitted effect of over 60% in size
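HEK 293 seeded at 250 cells/well receive compound via pintool. After 48 or 72 hr at 37 degree Celsius, 5% CO2 and 95% humidity, CellTiter-Glo is dispensed and luminescence read following 10 min at room temperature.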
FLuc inh: Firefly luciferase inhibition profiling of diverse chemical library using quantitative high-throughput screening. AID 1347043, 2019. actives 2.5% (n = 76,000). Luciferin 4-monooxygenase (Photinus pyralis), P08659. Potency, µM (top dose mostly 115 µM), actives largely listed as inhibitors. purified P. pyralis luciferase, luminescence, biochemical; further: nearly all actives have a fitted effect of over 65% in size
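Purified 10nM P. pyralis luciferase with 10uM D-luciferin and 10uM ATP in 50mM Tris acetate pH 7.5, 10mM Mg acetate, 0.01% Tween-20, 0.05% BSA. qHTS titration; luminescence read by CCD imager.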
3T3 cytotox: Cytotoxic Profiling in NIH 3T3 Cell Line of Diverse Libraries Using Quantitative High-Throughput Screening. NIH 3T3 viability, CellTiter-Glo ATP luminescence, 48-72 h. Potency, µM (top dose mostly 96.7 µM), usual class: inhibitors. actives 4.3% (n = 94,000). AID 1345082, 2018; further: nearly all actives have a fitted effect of over 55% in size
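Viability of NIH 3T3 cells after 48 or 72 hr compound treatment at 37 °C was assessed by CellTiter-Glo, with luminescence imaged following a 10 min room-temperature step.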
Large screens that a line does not name were inactive. Unless noted, the call rests on the fitted dose curve; in most records, active means well fitted curve in the direction sought with a large enough effect; inconclusive means small, poorly fitted or top-dose-only effect, or another doubt; inactive means no such curve, though single readings can be large; an effect the other way counts as inactive or inconclusive.

COc1ncccc1-c1nc2cc(C(=O)Nc3cccc(Cl)c3)ccc2o1	HEK293 tox 13µM (no result: hNpr1 antagonist, FLuc inh)
O=C(c1cc2ccccc2[nH]1)N1CCN(c2cc(-c3ccccc3)[nH]n2)CC1	HEK293 tox inconclusive, FLuc inh inconclusive, 3T3 cytotox 35.5µM
Cc1cnc(C(=O)N2CC(Oc3ccc(-c4nc(-c5ccccc5)no4)cc3)C2)cn1	none
O=C(c1cc(F)ccc1F)N1CCN(C(=O)c2nnn3c2COC(c2ccc(Cl)cc2)C3)CC1 (centres undefined)	hNpr1 antagonist inconclusive, HEK293 tox 35µM
O=C(NCC1CC1)c1nc2c(o1)CCN(CCCc1ccccc1)CC2	HEK293 tox inconclusive, FLuc inh inconclusive
Fc1ccc(Nc2cc3c(cn2)CN(Cc2ccncc2)CCN3)cc1Cl	hNpr1 antagonist 17.8µM, HEK293 tox 31.6µM, FLuc inh inconclusive, 3T3 cytotox 20µM
O=C(NC1Cc2ccccc2C1)c1ccc2nnc(C3CCOCC3)n2c1	none (no result: hNpr1 antagonist, FLuc inh)
COc1ccc(C(=O)N2CCC(C(=O)N3CCCC(c4nc5ccncc5[nH]4)C3)CC2)cc1 (centres undefined)	none (no result: hNpr1 antagonist, FLuc inh)
COc1cccc(N2CCN(C(=O)c3noc(-c4ccc(C)cc4)n3)CC2)c1	HEK293 tox inconclusive, FLuc inh 20µM
FC(F)(F)c1ccc(CN2CCNc3cc(Nc4ccccc4)ncc3C2)cc1	hNpr1 antagonist inconclusive, HEK293 tox 44.7µM, FLuc inh inconclusive, 3T3 cytotox 25.1µM
O=C(NC1CCCC1)N1CCC(C(=O)N2CCC(c3ccccc3)CC2)CC1	none (no result: hNpr1 antagonist, FLuc inh)
CN1CCCN(C(=O)Cc2ccc(OC(F)(F)F)cc2)c2ccccc21	HEK293 tox inconclusive, 3T3 cytotox 40µM
COc1ccc2c(c1)OC[C@@H]1CN(CC(C)(C)O)C(=O)CCN(C(=O)c3ccc(F)cc3)[C@H]21	3T3 cytotox inconclusive (no result: hNpr1 antagonist, FLuc inh)
CC1(C(=O)NC2CC2)CCc2cnc(Nc3ccccc3)nc21 (centres undefined)	hNpr1 antagonist inconclusive, HEK293 tox 39.8µM, 3T3 cytotox 28.2µM
CC(C)n1cc(CN2C[C@@H](COCC(N)=O)[C@H](c3ccncc3)C2)cn1	HEK293 tox inconclusive
COc1cccc(Nc2ncc3c(n2)C(C)(C(=O)NCCN2CCOCC2)CC3)c1 (centres undefined)	HEK293 tox inconclusive, 3T3 cytotox inconclusive
COc1ccc(C(=O)N2CCN(CCn3nc4n(c3=O)CCCC4)CC2)cc1	none (no result: hNpr1 antagonist, FLuc inh)
CCOC(=O)C1(Cc2ccccc2F)CCCNC1 (centres undefined)	3T3 cytotox inconclusive
O=C(Cc1cccc(C(F)(F)F)c1)N1CCCc2ncc(C(=O)N3CCCC[C@@H]3Cc3ccccc3)cc21	HEK293 tox 79µM, 3T3 cytotox inconclusive
Cc1ccc(C2Cn3nnc(C(=O)N4CCN(C(=O)Cc5ccc(Cl)cc5)CC4)c3CO2)cc1 (centres undefined)	none
O=C(NC[C@@H]1CCCN1)C1CCN(c2nc(-c3ccccc3)nc3c2CCC3)CC1	HEK293 tox 32µM, 3T3 cytotox 22µM
COc1cc(-c2onc(C)c2C(=O)NCCCSC)cc(OC)c1OC	none
Cc1ccc2nc(NC(=O)Cn3nc4c(cc3=O)CCCCC4)sc2c1	HEK293 tox inconclusive, FLuc inh 35.5µM
COc1ccc(-c2ccc3ncc(Nc4ccc5c(c4)OCO5)n3n2)cn1	HEK293 tox inconclusive, 3T3 cytotox inconclusive
O=C(CC1CCCCC1)N1CCC2(CC1)CC(N(Cc1ccc(F)cc1)C1CC1)CCO2 (centres undefined)	HEK293 tox 50µM, 3T3 cytotox inconclusive
COC(=O)[C@@H]1Cc2c([nH]c3ccccc23)[C@H]2C[C@@H](NCc3cccnc3)C[C@@H](c3ccccc3)N21	HEK293 tox 22µM, 3T3 cytotox inconclusive
O=C(NC1CCCCCC1)c1cn2cc(-c3ccc(C(F)(F)F)cc3)sc2n1	none (no result: hNpr1 antagonist, FLuc inh)
CN(Cc1ccccc1)C(=O)C1CCN(c2cc(C3CC(O)C3)ncn2)CC1 (centres undefined)	hNpr1 antagonist 13µM, HEK293 tox inconclusive
O=C(c1nnn2c1COC(c1ccc(Cl)cc1)C2)N1CCN(C(=O)C2(c3ccccc3)CC2)CC1 (centres undefined)	hNpr1 antagonist inconclusive, HEK293 tox 22.4µM, 3T3 cytotox 28.2µM
COc1ccc(C(=O)N2CCCC(C(=O)N3CCC(N4CCOCC4=O)CC3)C2)cc1 (centres undefined)	none (no result: hNpr1 antagonist, FLuc inh)
Cc1noc(-c2ccc(OC3CN(C(=O)Cc4ccccc4)C3)cc2)n1	HEK293 tox inconclusive
COc1ccccc1-c1cc2c(ccn2C)c(C(=O)NCCN2CCNC2=O)n1	3T3 cytotox 100µM
CCC(CC)NC(=O)CCC1CCN(C(=O)c2ccc(C)cc2)CC1	FLuc inh 40µM
CCOC(=O)C1CCN(C(=O)C2CCc3nnc(C4CCN([S+](C)(=O)[O-])CC4)n32)CC1 (centres undefined)	none (no result: hNpr1 antagonist, FLuc inh)
CCS(=O)(=O)Nc1ccc(C)n(CC(=O)NC(C)c2ccccc2)c1=O (centres undefined)	none
Cc1ccc(CNC(=O)N2CC[C@@H]3COC(=O)N(Cc4ccccc4)[C@@H]3C2)cc1	none (no result: hNpr1 antagonist, FLuc inh)
Cc1cc(Cn2cc3c4c(cccc42)[C@H](CC(C)C)N[C@H](C(=O)NCc2ccco2)C3)no1	HEK293 tox 40µM, 3T3 cytotox 28µM
COc1ccccc1-c1cccc(CN2CCC(NC(C)=O)CC2)c1	3T3 cytotox inconclusive (no result: hNpr1 antagonist, FLuc inh)
Cc1cccc(CC(=O)N2CCCN(S(C)(=O)=O)c3ccccc32)c1	3T3 cytotox 40µM
O=C(Nc1cccc(C(F)(F)F)c1)N[C@H]1CO[C@H]2[C@@H]1OC[C@@H]2n1nnnc1Oc1ccc(-n2ccnc2)cc1	hNpr1 antagonist inconclusive, HEK293 tox 32µM, 3T3 cytotox 22µM
Cn1ncc2c(C(=O)Nc3cccc(Cl)c3)cc(-c3ccc(Cl)cc3Cl)nc21	HEK293 tox 22µM, 3T3 cytotox 32µM (no result: hNpr1 antagonist, FLuc inh)
Cc1ccc(-c2cn3cc(C(=O)NC4CCCCC4)nc3s2)cc1	none (no result: hNpr1 antagonist, FLuc inh)
O=Cc1cccc(N2CCN(C(=O)c3ccncc3)CC2=O)c1	none (no result: hNpr1 antagonist, FLuc inh)
CN(C)CCNC(=O)c1ccc2c(c1)C1(CCCN(CC3CC3)C1)CN2C (centres undefined)	HEK293 tox inconclusive, 3T3 cytotox 89µM
CC1=C[C@@H](CN2CCN(c3ccccn3)CC2)[C@H](C(C)C)C[C@H]1Cc1nnc(-c2ccc([N+](=O)[O-])cc2)o1	HEK293 tox inconclusive, 3T3 cytotox inconclusive
Cc1ccsc1CN1CCC2(Cc3ccccc3CNC2=O)C1 (centres undefined)	none (no result: hNpr1 antagonist, FLuc inh)
O=C1Nc2ccccc2CC12CCN(Cc1ccccc1C(F)(F)F)C2 (centres undefined)	HEK293 tox inconclusive, 3T3 cytotox inconclusive
CSc1cccc(NC(=O)O[C@@H]2CC[C@]3(C)C(CC[C@@H](O)[C@H]3CC(=O)NCc3ccccc3)[C@]2(C)CO)c1 (some centres undefined)	HEK293 tox 35.5µM, 3T3 cytotox 39.8µM
COc1ccc(-c2ccc(NC(=O)c3ccccc3C)cc2)nn1	HEK293 tox 39.8µM, 3T3 cytotox inconclusive (no result: hNpr1 antagonist, FLuc inh)
